Experiment [1] is described as follows: NCI Yeast Anticancer Drug Screen. Data for the rad50 strain (AID 155).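 Note: 0% = growth of vehicle-only cultures of the same strain.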 Particulars: S. cerevisiae rad50 strain growth inhibition, active compounds read high. A digest of the protocol: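 Readout: growth inhibition relative to vehicle-treated cultures. Compound exposure was carried out in a genetically defined yeast strain deficient in DNA damage repair.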
The nature of experiment [2]: NCI Yeast Anticancer Drug Screen. Data for the mec2-1 strain (AID 157). Conditions: S. cerevisiae mec2-1 strain, active compounds read high. A digest of the protocol:
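Yeast mec2-1 mutant treated with compound. Readout: growth inhibition vs vehicle controls.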

Experiment [3] in a line: NCI Yeast Anticancer Drug Screen. Data for the sgs1 mgt1 strain (AID 161).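 Note: 0% = growth of cultures given vehicle only.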 Particulars: S. cerevisiae sgs1 mgt1 strain, active compounds read high. The procedure, abridged: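 Test agents were incubated with a DNA-repair-mutant yeast strain. Growth was then read and compared against vehicle-treated controls.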
The nature of experiment [4]: NCI Yeast Anticancer Drug Screen. Data for the cln2 rad14 strain (AID 165).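 Note: 0% = growth equal to vehicle treated cultures.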 Particulars: S. cerevisiae cln2 rad14 strain, active compounds read high. A digest of the protocol: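 cln2 rad14 yeast strain; compound exposure; growth inhibition read vs vehicle controls.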
A short description of experiment [5]: NCI Yeast Anticancer Drug Screen. Data for the bub3 strain (AID 167). Conditions: S. cerevisiae bub3 mutant strain, active compounds read high. The procedure, abridged:
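Readout: yeast growth inhibition, expressed relative to vehicle-only wells. The test organism is a mutant strain from a panel with lesions in DNA repair or checkpoint genes.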

A short description of experiment [6]: NCI Yeast Anticancer Drug Screen. Data for the mlh1 rad18 strain (AID 175). Particulars: S. cerevisiae mlh1 rad18 strain growth inhibition, active compounds read high. A digest of the protocol: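 Yeast w/ defined DNA-repair lesions; compound exposure; growth vs vehicle controls → % inhibition.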
The mark [7] stands for this setting: at 5.0 µM (retest, dose inferred, filed as 0.5).
[8] abbreviates: at 50.0 µM (retest, dose inferred, filed as 5.0).

Results on 10 compounds are retold here after PubChem BioAssay (NCI).

About 79,000 compounds went through this panel and 15% of them were active in at least one assay; those are over-represented in the sample as a whole. Values without a mark were called inactive. The source made the active and inactive calls. Cut-off read from the data, not from the text of the source: active = growth inhibition above about 70%; inactive = the rest.

For the compound `CC[PH+](CC)CC.[Cl][Au]`, the growth inhibition in experiment [1] (setting [7]) is 98% (active); in experiment [1] (setting [8]), 98% (active); in experiment [1] (at 50.0 µM) it was 89.8% (active); in experiment [2] (setting [7]), 99% (active); in experiment [2] (setting [8]) it was 99% (active); in experiment [2] (at 50.0 µM), 91.4% (active). Besides, the growth inhibition in experiment [3] (setting [7]) was 97% (active); in experiment [3] (setting [8]), 98% (active); in experiment [3] (at 50.0 µM) it was 91.3% (active); in experiment [4] (setting [7]) it was 92% (active); in experiment [4] (setting [8]) it was 99% (active); in experiment [4] (at 50.0 µM), 90.8% (active). Also, the growth inhibition was 99% (active) in experiment [5] (setting [7]); 99% (active) in experiment [5] (setting [8]); 89.8% (active) in experiment [5] (at 50.0 µM); 94% (active) in experiment [6] (setting [7]); 99% (active) in experiment [6] (setting [8]); 90.8% (active) in experiment [6] (at 50.0 µM).

As to `COC(=O)C1=C(C(=O)OC)C2(OC(C)=O)c3ccccc3-c3ccccc3C12` (stereo not given), the growth inhibition in experiment [1] (setting [7]) was 72% (active); in experiment [1] (setting [8]), 98% (active); in experiment [1] (at 50.0 µM), 90.2% (active); in experiment [2] (setting [7]), 92% (active); in experiment [2] (setting [8]), 99% (active); in experiment [2] (at 50.0 µM) it was 93.5% (active). The growth inhibition in experiment [3] (setting [7]) is 43%; in experiment [3] (setting [8]), 98% (active); in experiment [3] (at 50.0 µM), 91.6% (active); in experiment [4] (setting [7]) it was 86% (active); in experiment [4] (setting [8]), 99% (active); in experiment [4] (at 50.0 µM), 89.6% (active). The growth inhibition in experiment [5] (setting [7]) was 92% (active); in experiment [5] (setting [8]) it was 98% (active); in experiment [5] (at 50.0 µM), 90.2% (active); in experiment [6] (setting [7]), 73% (active); in experiment [6] (setting [8]), 99% (active); in experiment [6] (at 50.0 µM), 91.2% (active).

As to `C[CH2][Sn]([CH2]C(=O)OC)([CH2]C(=O)OC)[c]1ccccc1`, the growth inhibition in experiment [1] (setting [7]) is 97% (active); in experiment [1] (setting [8]) it was 97% (active); in experiment [1] (at 50.0 µM), 83.7% (active); in experiment [2] (setting [7]) it was 98% (active); in experiment [2] (setting [8]) it was 98% (active); in experiment [2] (at 50.0 µM) it was 89.2% (active). The growth inhibition in experiment [3] (setting [7]) is 98% (active); in experiment [3] (setting [8]) it was 98% (active); in experiment [3] (at 50.0 µM), 87.8% (active); in experiment [4] (setting [7]), 86% (active); in experiment [4] (setting [8]), 97% (active); in experiment [4] (at 50.0 µM), 84.7% (active). For the same compound, the growth inhibition in experiment [5] (setting [7]) is 98% (active); in experiment [5] (setting [8]) it was 98% (active); in experiment [5] (at 50.0 µM), 86% (active); in experiment [6] (setting [7]), 97% (active); in experiment [6] (setting [8]), 97% (active); in experiment [6] (at 50.0 µM), 90.8% (active).

Turning to `CCOC(=O)NP(=O)(NNc1ccccc1)NNc1ccccc1`, the growth inhibition was 79% (active) in experiment [1] (setting [7]); 98% (active) in experiment [1] (setting [8]); 100% (active) in experiment [1] (at 50.0 µM); 82% (active) in experiment [2] (setting [7]); 96% (active) in experiment [2] (setting [8]); 98.8% (active) in experiment [2] (at 50.0 µM). Besides, the growth inhibition in experiment [3] (setting [7]) is 92% (active); in experiment [3] (setting [8]), 98% (active); in experiment [3] (at 50.0 µM) it was 98.8% (active); in experiment [4] (setting [7]) it was 84% (active); in experiment [4] (setting [8]) it was 99% (active); in experiment [4] (at 50.0 µM) it was 98.2% (active). The growth inhibition is 93% (active) in experiment [5] (setting [7]); 98% (active) in experiment [5] (setting [8]); 98.8% (active) in experiment [5] (at 50.0 µM); 92% (active) in experiment [6] (setting [7]); 98% (active) in experiment [6] (setting [8]); 98.2% (active) in experiment [6] (at 50.0 µM).

As for `OC1CC([CH2][Hg][I])OC([CH2][Hg][I])C1` (stereo not given), the growth inhibition in experiment [1] (setting [7]) is 99% (active); in experiment [1] (setting [8]) it was 98% (active); in experiment [1] (at 50.0 µM) it was 92.8% (active); in experiment [2] (setting [7]) it was 100% (active); in experiment [2] (setting [8]), 99% (active); in experiment [2] (at 50.0 µM), 97.3% (active). The growth inhibition in experiment [3] (setting [7]) is 99% (active); in experiment [3] (setting [8]) it was 99% (active); in experiment [3] (at 50.0 µM) it was 96.5% (active); in experiment [4] (setting [7]), 99% (active); in experiment [4] (setting [8]), 99% (active); in experiment [4] (at 50.0 µM), 97.2% (active). The growth inhibition in experiment [5] (setting [7]) was 99% (active); in experiment [5] (setting [8]), 99% (active); in experiment [5] (at 50.0 µM), 98.5% (active); in experiment [6] (setting [7]), 99% (active); in experiment [6] (setting [8]), 99% (active); in experiment [6] (at 50.0 µM), 86.2% (active).

With `Nc1ccc(Br)cc1C(=O)c1ccccc1`, the growth inhibition is 12% in experiment [1] (setting [7]); 95% (active) in experiment [1] (setting [8]); 99% (active) in experiment [1] (at 50.0 µM); 11% in experiment [2] (setting [7]); 97% (active) in experiment [2] (setting [8]); 99% (active) in experiment [2] (at 50.0 µM). For the same compound, the growth inhibition is 32% in experiment [3] (setting [7]); 98% (active) in experiment [3] (setting [8]); 99.2% (active) in experiment [3] (at 50.0 µM); 12% in experiment [4] (setting [7]); 95% (active) in experiment [4] (setting [8]); 92.5% (active) in experiment [4] (at 50.0 µM). For the same compound, the growth inhibition was 6% in experiment [5] (setting [7]); 96% (active) in experiment [5] (setting [8]); 94% (active) in experiment [5] (at 50.0 µM); 14% in experiment [6] (setting [7]); 95% (active) in experiment [6] (setting [8]); 99.2% (active) in experiment [6] (at 50.0 µM).

As to `c1ccc([As+](c2ccccc2)(c2ccccc2)c2cccc3ccccc23)cc1`, the growth inhibition in experiment [1] (setting [7]) is 88% (active); in experiment [1] (setting [8]), 99% (active); in experiment [1] (at 50.0 µM) it was 99% (active); in experiment [2] (setting [7]), 90% (active); in experiment [2] (setting [8]), 99% (active); in experiment [2] (at 50.0 µM), 99.1% (active). Also, the growth inhibition in experiment [3] (setting [7]) is 93% (active); in experiment [3] (setting [8]) it was 100% (active); in experiment [3] (at 50.0 µM) it was 98.7% (active); in experiment [4] (setting [7]) it was 86% (active); in experiment [4] (setting [8]) it was 99% (active); in experiment [4] (at 50.0 µM), 99% (active). For the same compound, the growth inhibition in experiment [5] (setting [7]) is 90% (active); in experiment [5] (setting [8]), 99% (active); in experiment [5] (at 50.0 µM), 98.8% (active); in experiment [6] (setting [7]), 88% (active); in experiment [6] (setting [8]) it was 99% (active); in experiment [6] (at 50.0 µM), 98.8% (active).

As for `COc1ccc([Se][Se]c2ccc(OC)cc2OC)c(OC)c1`, the growth inhibition in experiment [1] (setting [7]) is 18%; in experiment [1] (setting [8]), 18%; in experiment [1] (at 50.0 µM), 88.3% (active); in experiment [2] (setting [7]) it was 23%; in experiment [2] (setting [8]) it was 23%; in experiment [2] (at 50.0 µM), 89.8% (active). Further, the growth inhibition in experiment [3] (setting [7]) is 18%; in experiment [3] (setting [8]), 18%; in experiment [3] (at 50.0 µM), 88.5% (active); in experiment [4] (setting [7]), 9%; in experiment [4] (setting [8]), 9%; in experiment [4] (at 50.0 µM), 90% (active). The growth inhibition in experiment [5] (setting [7]) is -4%; in experiment [5] (setting [8]) it was -4%; in experiment [5] (at 50.0 µM) it was 89.7% (active); in experiment [6] (setting [7]), 12%; in experiment [6] (setting [8]) it was 12%; in experiment [6] (at 50.0 µM) it was 88.4% (active).

As for `CCOC(=O)[C]1([Pb]([CH3])([CH3])[CH3])N=NC(C(=O)OC)=C1C(=O)OC` (stereo not given), the growth inhibition in experiment [1] (setting [7]) is 6%; in experiment [1] (setting [8]), 32%; in experiment [1] (at 50.0 µM), 68.8%; in experiment [2] (setting [7]), -1%; in experiment [2] (setting [8]), -14%; in experiment [2] (at 50.0 µM) it was -2.15%. For the same compound, the growth inhibition in experiment [3] (setting [7]) is 2%; in experiment [3] (setting [8]), 22%; in experiment [3] (at 50.0 µM), 29.8%; in experiment [4] (setting [7]), 4%; in experiment [4] (setting [8]) it was 5%; in experiment [4] (at 50.0 µM), 14.2%. The growth inhibition in experiment [5] (setting [7]) is -2%; in experiment [5] (setting [8]) it was 32%; in experiment [5] (at 50.0 µM), 15.9%; in experiment [6] (setting [7]), 1%; in experiment [6] (setting [8]), -2%; in experiment [6] (at 50.0 µM), 30.7%.

As to `CCOC(=O)C1C(O)=C(P(=O)(C2=C(O)C(C(=O)OCC)C(c3ccc(OC(C)=O)cc3)C(C(=O)O)C2=O)N(CCCl)CCCl)C(=O)C(C(=O)O)C1c1ccc(OC(C)=O)cc1` (stereo not given), the growth inhibition in experiment [1] (setting [7]) was 16%; in experiment [1] (setting [8]) it was 86% (active); in experiment [1] (at 50.0 µM), 45.6%; in experiment [2] (setting [7]), 1%; in experiment [2] (setting [8]), 85% (active); in experiment [2] (at 50.0 µM), 71.8% (active). The growth inhibition in experiment [3] (setting [7]) was 11%; in experiment [3] (setting [8]), 95% (active); in experiment [3] (at 50.0 µM), 52%; in experiment [4] (setting [7]), -5%; in experiment [4] (setting [8]), 73% (active); in experiment [4] (at 50.0 µM), 66.2%. Also, the growth inhibition in experiment [5] (setting [7]) is -4%; in experiment [5] (setting [8]), 90% (active); in experiment [5] (at 50.0 µM), 54.4%; in experiment [6] (setting [7]) it was 20%; in experiment [6] (setting [8]), 92% (active); in experiment [6] (at 50.0 µM), 61.2%.
